# The supplement of paper PMC13380429
# Assays:
# [1] = test system: Vero E6 infected with SARS-CoV-2; experiment: morphology score (similarity to uninfected cells); higher = more like uninfected cells; details: 24 h
# [2] = test system: Vero E6 infected with SARS-CoV-2; experiment: SARS-CoV-2 infection rate relative to infected DMSO; higher = more infection, active = 60 or less; details: 24 h
Structure (SMILES),morphology score [1],SARS-CoV-2 infection rate [2]
COc1cccc(CN(C(=O)CC(C)(C)C)[C@H]2C[C@@H](C(=O)N3CCNCC3)N(Cc3ccc4c(c3)OCO4)C2)c1 (10 µM),0.0543,102% (inactive)
NC(=O)c1nc(Nc2ccccc2)sc1NC(=O)C1CCCCC1 (0.833333 µM),0.0658,100% (inactive)
CCCCOC(=O)c1ccccc1Nc1cccc(C(F)(F)F)c1 [ufenamate] (10 µM),0.129,100% (inactive)
N#Cc1ccc(NCCNCC(=O)N2CCC[C@H]2C#N)nc1 (10 µM),-0.0945,114% (inactive)
CC[C@H](C)C(=O)O[C@H]1C[C@@H](C)C=C2C=C[C@H](C)[C@H](CC[C@@H]3C[C@@H](O)CC(=O)O3)[C@H]21 [lovastatin] (10 µM),0.0359,110% (inactive)
COc1c(C)cnc(Cn2cc(C#CCC(C)(C)O)c3c(Cl)nc(N)nc32)c1C (10 µM),0.181,110% (inactive)
C[C@]12CCC(=O)C=C1CC[C@@H]1[C@@H]2C(=O)C[C@]2(C)C(=O)CC[C@@H]12 [adrenosterone] (10 µM),-0.109,97.5% (inactive)
Cc1c(N)nc([C@H](CC(N)=O)NC[C@H](N)C(N)=O)nc1C(=O)N[C@H](C(=O)N[C@H](C)[C@@H](O)[C@H](C)C(=O)N[C@H](C(=O)NCCc1nc(-c2nc(C(=O)NCCC[S+](C)C)cs2)cs1)[C@@H](C)O)[C@@H](OC1OC(CO)C(O)C(O)C1OC1OC(CO)C(O)C(OC(N)=O)C1O)c1cnc[nH]1 (stereo not given in full) [bleomycin] (10 µM),0.0285,100% (inactive)
Oc1ccc(-c2nc(-c3ccc(F)cc3)c(-c3ccncc3)[nH]2)cc1 (10 µM),0.313,71% (inactive)
OCCNC1CCCc2c1[nH]c1ccc(-c3ccccc3)cc21 (stereo not given) [casin] (0.833333 µM),0.105,102% (inactive)
CC(C)CCC[C@@H](C)[C@H]1CC[C@H]2[C@@H]3CCC4=CC(=NO)CC[C@]4(C)[C@H]3CC[C@]12C [olesoxime] (10 µM),-0.0917,106% (inactive)
CN(C)CC/C=C1/c2ccccc2COc2ccccc21 [doxepin] (10 µM),0.0537,105% (inactive)
N=C(N)NCc1cccc(I)c1 [iobenguane] (10 µM),0.132,100% (inactive)
O=C(O)c1cn(-c2ccc(F)cc2)c2cc(N3CCNCC3)c(F)cc2c1=O [sarafloxacin] (10 µM),0.213,93% (inactive)
NC(=O)c1ccccc1O [salicylamide] (10 µM),-0.114,102% (inactive)
CC(C)[N+](C)(CCOC(=O)C1c2ccccc2Oc2ccccc21)C(C)C [propantheline] (10 µM),0.214,99.5% (inactive)
COc1cc(O)c(C(=O)c2ccccc2)cc1S(=O)(=O)O [sulisobenzone] (10 µM),-0.0207,109% (inactive)
CCCC(=O)Nc1ncnc2c1ncn2[C@@H]1O[C@@H]2COP(=O)(O)O[C@H]2[C@H]1OC(=O)CCC [bucladesine] (10 µM),0.0459,104% (inactive)
COc1cc(Br)c(S(=O)(=O)Nc2ccc(C(F)(F)F)c(O[C@@H]3CCN(C)C3)c2)cc1OC (10 µM),0.024,104% (inactive)
COC(=O)/C=C/C(=O)OCCN1C(=O)CCC1=O [diroximel-fumarate] (10 µM),0.0691,101% (inactive)
COc1ccc(-c2cc(=O)c3c(O)c(OC)c(O)cc3o2)cc1OC [eupatilin] (10 µM),-0.0115,109% (inactive)
O=c1ccc2cc(O[C@@H]3O[C@H](CO)[C@@H](O)[C@H](O)[C@H]3O)c(O)cc2o1 [esculin] (10 µM),0.15,111% (inactive)
CCCCOCCOc1nc(-c2ccc(C(=O)O)c(F)c2)sc1C (10 µM),-0.127,108% (inactive)

Structure (SMILES),morphology score [1],SARS-CoV-2 infection rate [2]
COC(=O)c1ccc2c(c1)NC(=O)/C2=C(\Nc1ccc(N(C)C(=O)CN2CCN(C)CC2)cc1)c1ccccc1 [nintedanib] (10 µM),-0.0524,108% (inactive)
COCCNC(=O)COc1ccc(OCCNC[C@H](O)COc2ccccc2)cc1 (10 µM),0.0156,102% (inactive)
CCNC(=O)N1CCN(CCCC(c2ccc(F)cc2)c2ccc(F)cc2)CC1 [amperozide] (10 µM),-0.101,108% (inactive)
CC[C@]12CCCN3CCc4c(n(c5ccccc45)C(=O)C1)[C@@H]32 [vinburnine] (10 µM),-0.0662,99.5% (inactive)
Nc1ncnc2c1ncn2[C@@H]1O[C@H](C[C@@H](N)CC[C@H](N)C(=O)O)[C@@H](O)[C@H]1O [sinefungin] (10 µM),0.0839,109% (inactive)
COC(=O)c1sccc1S(=O)(=O)Nc1ccc(Nc2ccccc2)cc1OC (10 µM),0.112,95% (inactive)
O=C(/C=C/c1ccc(O)c(O)c1)O[C@H](Cc1ccc(O)c(O)c1)C(=O)O [rosmarinic-acid] (10 µM),0.152,94.5% (inactive)
COc1ccc(N(C(=O)Oc2c(C)cccc2C)c2ccnc(Nc3ccc(N4CCN(C)CC4)cc3)n2)c(OC)c1 (10 µM),0.0671,111% (inactive)
COc1cc(NC(=O)c2ccc(-c3ccc(Cl)cc3)o2)cc(OC)c1 (10 µM),0.0298,112% (inactive)
C[C@H](Nc1ncnc2[nH]cnc12)c1cc2ccc(F)cc2nc1-c1ccccn1 (10 µM),0.0578,114% (inactive)
COc1cccc2c1C(=O)c1c(O)c3c(c(O)c1C2=O)C[C@@](O)(C(C)=O)C[C@@H]3O[C@H]1C[C@H](N)[C@H](O)[C@H](C)O1 [daunorubicin] (10 µM),-0.0163,106% (inactive)
CCCCC/C=C\C/C=C\C/C=C\C/C=C\CCCC(=O)Nc1ccc(O)cc1 (10 µM),0.0145,106% (inactive)
CCCC(C(=O)OCCN(CC)CC)(c1ccccc1)c1ccccc1 [proadifen] (10 µM),0.323,89.5% (inactive)
CCOc1cc(C(=O)N2CCC(N3CCN(C)CC3)CC2)ccc1Nc1ncc2c(n1)N(C1CCCC1)c1ccccc1C(=O)N2C (10 µM),-0.264,122% (inactive)
C[N+]1(C)CCC(OC(=O)C(c2ccccc2)c2ccccc2)CC1 (10 µM),0.103,114% (inactive)
Cc1c(-c2cnccn2)ssc1=S [oltipraz] (10 µM),-0.0383,109% (inactive)
N#C/C(=C\c1ccc(O)c(O)c1)C(=O)NCCCc1ccccc1 (0.833333 µM),-0.0747,119% (inactive)
O=P1(N(CCCl)CCCl)NCCCO1 (stereo not given) [cyclophosphamide] (10 µM),0.0658,97.5% (inactive)
O=C(CN1CCN(Cc2ccc3c(c2)OCO3)CC1)N1c2ccccc2Sc2ccccc21 [fenoverine] (10 µM),0.02,110% (inactive)
Cc1cc(C)c(NC(=O)N(Cc2ccc3c(c2)Cc2ccccc2-3)C2CCCCCC2)c(C)c1 (10 µM),-0.179,106% (inactive)
CC(C)(C)c1ccc(C(=O)CCCN2CCC(OC(c3ccccc3)c3ccccc3)CC2)cc1 [ebastine] (10 µM),0.606,50% (active)
O=C(N[C@H](Cc1ccccc1)C(=O)O)c1sc2cc(F)ccc2c1Cl (10 µM),0.16,79.5% (inactive)
